From PubChem BioAssay (NCI)
This is part of a sample that, as a whole, favours compounds with a hit. Of some 83,000 tested, about 20% had one in any assay.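 Plates (96-well) were seeded with cells, treated with compound at one concentration, and incubated for 48 hours before percent growth was determined.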 Calls of active or inactive are those of the source. Rule for the calls: active = growth percent below 10; inactive = the rest.

Assays:
Test in all cases: NCI-60 one-dose screen, 48 h (100 = growth as untreated, 0 = no growth, -100 = all killed)
Details in all cases: 10 µM unless noted
[1] = system: DU-145 prostate
[2] = system: K-562 leukemia
[3] = system: MALME-3M melanoma
[4] = system: MDA-MB-231 breast
[5] = system: RXF 393 renal
[6] = system: SF-268 CNS
[7] = system: SF-295 CNS
[8] = system: SF-539 CNS
[9] = system: UACC-257 melanoma
[10] = system: M14 melanoma
[11] = system: HCT-15 colon
[12] = system: HT29 colon
[13] = system: SNB-75 CNS
[14] = system: SNB-19 CNS
[15] = system: U251 CNS
[16] = system: PC-3 prostate
[17] = system: SK-MEL-5 melanoma
[18] = system: UACC-62 melanoma
[19] = system: LOX IMVI melanoma
[20] = system: SK-MEL-28 melanoma

Measured: growth

CC/C=C\C[C@H](O)C/C=C1/C(=O)C=C[C@@H]1C/C=C\CCCCO
active: [2] 6.44% | [4] 8.29% | [11] 2.31% | [12] -39% | [15] -33% | [16] 0.486% | [18] -23.3% | [19] -68.9%
inactive: [1] 28.3% | [3] 34.7% | [5] 56.1% | [6] 78.3% | [7] 10.6% | [8] 14.5% | [9] 34% | [10] 16.4% | [13] 76.1% | [14] 55.8% | [17] 10.5% | [20] 16.7%

CCC(CO)Nc1nc2ccc(Cl)cc2c2ccccc12 (stereo not given)
active: [5] 4.53%
inactive: [1] 84.9% | [2] 38.2% | [3] 85.8% | [4] 55.7% | [6] 70.7% | [7] 74.8% | [8] 55.8% | [9] 97.5% | [10] 84.8% | [11] 57.1% | [12] 30.1% | [13] 18.8% | [14] 53.8% | [15] 51.3% | [16] 59.5% | [17] 68.4% | [18] 60.4% | [19] 67.2% | [20] 90.8%

CCN1C(=O)N(CC)C2C1NN=c1s/c(=C\c3cccs3)c(=O)n12 (stereo not given)
active: [4] 7.14% | [8] -3.34% | [10] 8.36% | [17] -4.97%
inactive: [1] 10.4% | [2] 14.5% | [3] 49.1% | [5] 11.5% | [6] 59.3% | [7] 19.3% | [9] 74.4% | [11] 16.5% | [12] 60.2% | [13] 16.6% | [14] 37% | [15] 19.8% | [16] 21.9% | [18] 38% | [19] 23.1% | [20] 58.3%

Cc1ccc2[nH]c(=O)c3c(c2c1)OC(N)=C(C#N)C31c2cc(Br)ccc2-c2ccc(Br)cc21
inactive: [1] 29.1% | [2] 60.7% | [3] 54.9% | [4] 39.1% | [5] 65.8% | [6] 78% | [7] 70.1% | [8] 85.5% | [9] 76.8% | [10] 55.1% | [11] 45.4% | [12] 39.7% | [13] 70% | [14] 62.5% | [15] 72.6% | [16] 48.3% | [17] 56% | [18] 49.5% | [19] 63% | [20] 66.8%

CN(C)c1ccc(-c2ccc3[nH]c(=O)nc(-c4ccccc4)c3c2)cn1
inactive: [1] 65.1% | [3] 51.2% | [4] 44.6% | [5] 64.5% | [6] 55.5% | [7] 39.5% | [8] 28.3% | [9] 80.8% | [10] 13.7% | [11] 28.1% | [12] 14.1% | [13] 27.9% | [14] 50.4% | [15] 38.1% | [16] 47.2% | [17] 39.6% | [18] 48.5% | [19] 38.5% | [20] 55.8%
active: [2] 7.91%

Cc1ccc(C2SCC(=O)N2Cc2ccccc2)cc1 (stereo not given)
inactive: [1] 118% | [2] 110% | [3] 93.3% | [4] 98.3% | [5] 114% | [6] 115% | [7] 95% | [8] 109% | [9] 97.7% | [10] 104% | [11] 100% | [12] 96.9% | [13] 95.1% | [14] 98.9% | [15] 97.6% | [16] 92.1% | [17] 105% | [18] 91.7% | [19] 97.9% | [20] 106%

N#Cc1c(-c2ccccn2)[nH]c(=S)[nH]c1=O
inactive: [1] 105% | [2] 97% | [3] 108% | [4] 117% | [5] 110% | [6] 101% | [7] 99.1% | [8] 97.3% | [9] 109% | [10] 97.6% | [11] 96.7% | [12] 96% | [13] 105% | [14] 126% | [15] 99.8% | [16] 103% | [17] 106% | [18] 118% | [19] 104% | [20] 112%

CS(=O)(=O)c1ccc(Nc2nc(N[C@H]3CCCC[C@H]3N)nc3cc[nH]c(=O)c23)cc1
active: [3] -31.9% | [4] -12.9% | [5] -54.7% | [6] -22.8% | [8] -11.8% | [9] -5.02% | [13] 4.36% | [14] 4.85% | [15] 4.89% | [17] -40.1% | [18] -33.9% | [19] -10.7% | [20] 3.17%
inactive: [1] 14.4% | [2] 10.9% | [7] 31.4% | [10] 43.5% | [11] 102% | [12] 15.5% | [16] 14.2%

COc1ccc2oc3c(C)c4c(c(C)c3c2c1)C(=O)N(Cc1ccccc1)C4=O
inactive: [1] 97.1% | [2] 92.3% | [3] 92.5% | [4] 90.3% | [5] 99% | [6] 87.8% | [7] 101% | [8] 89.7% | [9] 105% | [10] 92.9% | [11] 101% | [12] 96.1% | [13] 85.9% | [14] 95.1% | [15] 83.5% | [16] 85.5% | [17] 99.6% | [18] 92.5% | [19] 94% | [20] 103%

COc1cccc(-c2nn(-c3ccccc3)cc2-c2ccnc(NCCCNC(=O)c3ccccc3)c2)c1
active: [12] 8.81% | [17] 5.44%
inactive: [1] 64.7% | [2] 11.2% | [3] 57.5% | [4] 45.9% | [5] 63.3% | [6] 66.2% | [7] 51.5% | [8] 80.2% | [9] 40.7% | [10] 33.3% | [11] 33% | [13] 60.1% | [14] 70.4% | [15] 43.3% | [16] 26.2% | [18] 33.8% | [19] 66.1% | [20] 67.8%

O=C(O)c1ccc2c(c1)CCC2
inactive: [1] 118% | [2] 91.3% | [3] 106% | [4] 117% | [5] 120% | [6] 111% | [7] 103% | [8] 105% | [9] 105% | [10] 101% | [11] 104% | [12] 103% | [13] 107% | [14] 103% | [15] 104% | [16] 106% | [17] 108% | [18] 113% | [19] 97% | [20] 112%

CCN1C(=O)N(CC)C2Nn3c(s/c(=C\c4ccc(Cl)cc4Cl)c3=O)=NC21 (stereo not given)
inactive: [1] 24.2% | [2] 11.4% | [3] 75.6% | [4] 27.3% | [5] 43% | [6] 64.6% | [7] 26.5% | [8] 13.1% | [9] 83.9% | [10] 26% | [11] 22.4% | [12] 79.3% | [13] 42.6% | [14] 48.6% | [15] 26.3% | [16] 33.6% | [17] 24.5% | [18] 41.1% | [19] 42.9% | [20] 45.2%

COc1cc(/C=C/C(=O)c2cccc(-n3cc(-c4ccccc4)[nH]c3=O)c2)ccc1O
inactive: [1] 81.1% | [2] 20.9% | [3] 90.8% | [4] 90.3% | [5] 20% | [6] 66.5% | [7] 65.7% | [8] 85.7% | [9] 68.8% | [10] 84.7% | [11] 22.2% | [12] 44.5% | [13] 46.8% | [14] 90.5% | [15] 16.6% | [16] 61.3% | [17] 68.5% | [18] 69.8% | [19] 18.7% | [20] 70.2%

Cc1ccc(Nc2nc(N)nc(CSCC(=O)NN)n2)cc1
inactive: [1] 103% | [2] 96.6% | [3] 111% | [4] 98.9% | [5] 103% | [6] 97.9% | [7] 99.3% | [8] 95.1% | [9] 108% | [10] 114% | [11] 101% | [12] 106% | [13] 85.2% | [14] 98.5% | [15] 92.9% | [16] 93% | [17] 101% | [18] 90.8% | [19] 95.2% | [20] 99.9%
